LmPK inh – qHTS Assay for Inhibitors of Leishmania Mexicana Pyruvate Kinase (LmPK). Q27686. purified LmPK, Kinase-Glo ATP luminescence, 1 h. Potency, µM (titrated, usually from 57.5 µM), for the others: at the highest dose activity change, negative = inhibition, actives largely listed as inhibitors. hit rate 0.37% among 290,000; active = well fitted curve in the direction sought with a large enough effect; inconclusive = small, poorly fitted or top-dose-only effect, or another doubt; inactive = no such curve, though single readings can be large; an effect the other way counts as inactive or inconclusive; also: potency is read from the fitted curve at half-maximal effect; % is scaled to controls: 0 for no effect and ±100 for the full control effect
Target sequence (Q27686 whole entry, looked up): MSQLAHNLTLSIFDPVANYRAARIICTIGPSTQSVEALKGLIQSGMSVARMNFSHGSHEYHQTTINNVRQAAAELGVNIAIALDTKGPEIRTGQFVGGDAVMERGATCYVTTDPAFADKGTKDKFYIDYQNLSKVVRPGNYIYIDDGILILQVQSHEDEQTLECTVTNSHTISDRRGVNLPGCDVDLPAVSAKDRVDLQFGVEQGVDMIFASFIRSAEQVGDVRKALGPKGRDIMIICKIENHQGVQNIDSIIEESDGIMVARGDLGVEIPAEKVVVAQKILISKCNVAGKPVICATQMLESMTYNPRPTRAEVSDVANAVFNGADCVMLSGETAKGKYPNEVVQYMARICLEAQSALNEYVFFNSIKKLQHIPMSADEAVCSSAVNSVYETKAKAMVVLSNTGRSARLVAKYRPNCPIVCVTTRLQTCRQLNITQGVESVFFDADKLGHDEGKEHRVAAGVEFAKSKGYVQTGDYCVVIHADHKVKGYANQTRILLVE
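Pyruvate kinase activity monitored as ATP production (luciferase luminescence). Conditions: 0.1 nM enzyme, 0.5 mM PEP, 0.1 mM ADP, 1 h, RT; normalized against uninhibited and no-enzyme wells.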
CHX counter – Cycloheximide Counterscreen for Small Molecule Inhibitors of Shiga Toxin. AID 2314, 2010. cell reporter, cycloheximide protein synthesis inhibition counterscreen. max response, %. hit rate 12% among 300,000; in the data active = max response mostly above about 13%, no sharp cut-off; inactive = mostly below about 14%; also: read at 38.3 µM for the half of the compounds with a filed dose; 0% is about no effect
Shiga inhibitor – A qHTS for Small Molecule Inhibitors of Shiga Toxin; Vero cells, Shiga toxin protein synthesis inhibition reporter; inhibition, % at 38.7 µM; hit rate 9.2% among 290,000; AID 2315, 2010; in the data active = inhibition mostly above about 28%, no sharp cut-off; inactive = mostly below about 43%; also: 0% is about no effect
SARS PLpro yeast – qHTS of Yeast-based Assay for SARS-CoV PLP. S. cerevisiae expressing SARS-CoV PLpro, growth rescue. Potency, µM (series often up to 32.9 µM), for the others: top-dose activity, positive = growth rescue, actives largely listed as activators. hit rate 0.19% among 330,000; also: potency is read from the fitted curve at half-maximal effect; 0% is about no effect; nearly all actives have a fitted effect of over 55% in size
NS1 function inh – qHTS Assay for Inhibitors of Influenza NS1 Protein Function; Potency, µM (doses to about 46.1 µM), without a hit: at the highest dose activity, positive = more growth; hit rate 0.4% among 270,000; AID 2326, 2010; also: potency is read from the fitted curve at half-maximal effect; actives are rising curves; nearly all actives have a fitted effect of over 50% in size
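A cell-based growth assay was used: compounds that relieve NS1-induced slow growth of budding yeast raise OD600. Assay medium was yeast nitrogen base with ammonium sulphate and -URA supplement, pH 6.0, with 2% galactose.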
Tb PYK inh – qHTS of Trypanosoma Brucei Inhibitors; TbPYK enzyme, Kinase-Glo Plus ATP luminescence, 45 min; Potency, µM (highest dose often 76.8 µM), without a hit: at the top dose activity, negative = inhibition, most hits filed as inhibitors; hit rate 0.12% among 410,000; AID 624173, 2012; active = well fitted curve in the direction sought with a large enough effect; inconclusive = small, poorly fitted or top-dose-only effect, or another doubt; inactive = no such curve, though single readings can be large; an effect the other way counts as inactive or inconclusive; also: potency is read from the fitted curve at half-maximal effect; % is scaled to controls: 0 for no effect and ±100 for the full control effect; nearly all actives have a fitted effect of over 50% in size
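Activity of T. brucei pyruvate kinase was followed by Kinase-Glo Plus luminescence after the enzyme reacted 45 min at room temperature with 130 uM ADP (final) and substrate. Test compounds were added before ADP at multiple concentrations.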
Numbers without * were called inactive; ? = inconclusive; . = no result given. The entries come from a sample that favours hits as a whole. Unless noted, calls follow the shape of the full dose curve.

SMILES	LmPK inh	CHX counter	Shiga inhibitor	SARS PLpro yeast	NS1 function inh	Tb PYK inh
O=c1oc2ccc(Cl)cc2cc1-c1cn2c(n1)sc1ccccc12	.	.	.	.	.	3%
Cc1cc(C)cc(NC(=O)c2cccc(N3CCCS3(=O)=O)c2)c1	.	.	.	.	.	0%
COc1c(OC(C)=O)ccc(/C=C/c2ccc3cccc(OC)c3n2)c1[N+](=O)[O-]	-1%	22*	41*	-37%	20%	4%
Cc1nc(N)sc1-c1csc(Nc2ncccn2)n1	-5%	44*	42*	-1%	.	1%
COCCCN1C(=O)C(CC(=O)NCCCN(C)C)CC(C(=O)N(C(C)C)C(C)C)=C1C (centres undefined)	.	.	.	.	.	-8%
COc1ccc(N2CCN(c3csc4ccccc4c3=O)CC2)cc1	.	.	.	.	.	2%
O=C(/C=N/NC(=O)c1ccc(Cl)cc1Cl)c1ccccc1	0%	30*	72*	-1%	-38%	3%
COc1ccc(C(=O)CCC(=O)Nc2ccc(OC)c(Cl)c2)cc1	.	.	.	.	.	3%
CC(=O)Oc1ccc2cc(-c3ccccc3)c(=O)oc2c1	?	34*	53*	-1%	-2%	-11%
C=CCSc1cc(C)nc2c(-c3ccccc3)c(C)nn12	-1%	25*	13	1%	3%	-16%
O=S(=O)(c1ccc(Cl)cc1)N1CCN(c2nc(-c3cccc(Br)c3)nc3ccccc23)CC1	.	-4	-8	.	.	.
Cc1ccccc1NC(=O)c1c(C)oc2ccc(O)c(CN3CCCC3)c12	.	.	.	.	.	0%
COC(=O)c1cc2c(N)c(C(=O)c3ccccc3)sc2nc1C(OC)OC	2%	24*	37	1%	2%	-6%
Cc1nc2ccccc2nc(C)c1=NOCc1ccccc1Cl	2%	39*	86*	1%	4%	0%
O=C(Nc1ccc2snnc2c1)N1CCOCC1	-1%	-5	-2	0%	-3%	2%
COc1ccc(-c2cc(=NCC(=O)O)c3ccccc3o2)cc1	1%	28*	62*	-4%	-10%	4%
O=[N+]([O-])c1cc(/C=N/Nc2nc3ccccc3[nH]2)c(O)cc1O	0%	43*	104*	16µM*	?	-13%
CCOc1ccc(C(=O)NC(Cc2ccccc2)C(=O)OC)cc1 (centres undefined)	-11%	41*	73*	-9%	-26%	-1%
C=C(C)CN(CC)C(=O)CN1C(=O)NC(C)(c2ccc3ccccc3c2)C1=O (centres undefined)	5%	-5	-5	1%	-4%	4%
COc1ccc(C(=O)CNc2ccc3ccccc3c2)cc1	3%	31*	79*	-1%	6%	-4%
COc1ccccc1CN(Cc1cc2cc(C)ccc2[nH]c1=O)Cc1nnnn1Cc1ccco1	-1%	13	53*	-3%	5%	1%
COc1ccc(C(=O)C2CCCN(C(=O)CCc3scnc3C)C2)c(C)c1 (centres undefined)	-2%	47*	92*	-3%	-9%	-4%
Cc1cccc(C(=O)OC(C)C(=O)N2CCN(Cc3ccccc3)CC2)c1 (centres undefined)	.	.	.	-7%	.	0%
c1ccc(Nc2nc3ccccc3[nH]2)nc1	-10%	70*	86*	?	-33%	-4%
CCOC(=O)NC(=O)CSc1nc2ccccc2[nH]1	2%	7	17	0%	20%	-3%
SMILES	LmPK inh	CHX counter	Shiga inhibitor	SARS PLpro yeast	NS1 function inh	Tb PYK inh
O=C(O)c1ccc(CSc2nnc(-c3ccco3)o2)cc1	10%	-6	6	4%	-49%	2%
CCOC(=O)C1CCN(S(=O)(=O)c2ccc3c(c2)NC(=O)CS3)CC1	1%	5	12	0%	-5%	3%
O=C(CSc1nc(=O)n(Cc2ccccn2)c2c1CCC2)Nc1ccc(F)cc1F	.	.	.	2%	.	-2%
O=C(Nc1cccnc1Cl)c1cc(-c2cccc(O)c2)on1	-3%	16*	70*	-2%	5%	0%
CCC(C)NC(=O)c1ccc(COc2ccccc2Cl)cc1 (centres undefined)	3%	15*	46	-9%	-23%	4%
Cc1ccsc1/C=N/NC(=O)c1cccnc1	-9%	9.9*	25	0%	2%	0%
CCCNC(=O)C1(C)CCN(CCS(=O)(=O)c2ccc(C)cc2)C1 (centres undefined)	.	.	.	.	.	-8%
Nc1c(CC(=O)O)cccc1C(=O)c1ccccc1	.	.	.	.	.	-7%
CCC(C)(C)C1CCC(=NNc2nc3ccccc3[nH]2)CC1 (centres undefined)	-2%	36*	81*	8%	1%	-3%
